RAD54 branch = inhibitors of human RAD54 branch migration; Q92698; RAD54 Holliday junction branch migration, FAM/BHQ fluorescence; inhibition, % at 10.4 µM; 360,000 compounds, 0.14% hits; AID 602329;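 active = mean normalized replicate activity at least 40 and at least half of replicates scoring 40 or more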;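 also: 0% = median of neutral control wells and 100% = median of positive control wells; inhibitors cause a drop in the FAM fluorescence signal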
N-glyco inh = N-linked glycosylation inhibition; D54 ERlucT glycosylation luciferase reporter, 24 h; percent of 100 nM tunicamycin response; reporter increase, % at 12.5 µM; 360,000 compounds, 0.23% hits; AID 588692;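 active = mean luciferase reporter signal, scaled so untreated is 0 and the glycosylation-blocking control 100, at or above a set limit in every replicate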;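 also: luciferase carries N-glycosylation sites so blocking glycosylation raises the light; 0% = median of neutral control wells and 100% = median of 100 nM tunicamycin wells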
MLL AF4-AF9 inh = inhibitors of human MLL-AF4/AF9 interaction; AID 651704; 350,000 compounds, 0.47% hits; AlphaScreen, biotin-AF4 peptide binding to FLAG-AF9; inhibition, % at 10 µM; P42568;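 active = every replicate reaching a set inhibition limit, whatever the replicate mean, cut at about 25% in these data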;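 also: 0% = plate neutral control median and 100% = total signal loss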
RAD52 anneal inh = blocks human RAD52 DNA annealing; AID 651710; P43351; recombinant RAD52 DNA annealing, FRET fluorescence; inhibition, % at 18.7 µM; 360,000 compounds, 0.46% hits;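 active = every replicate showing at least 50% inhibition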
Casp6 inh = blocks human caspase-6 cleavage activity; purified caspase-6, Z-VEID-R110 cleavage fluorescence; inhibition, % at 12.5 µM; P55212; 350,000 compounds, 0.53% hits;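 active = mean inhibition across replicates at least about 35%, with every replicate also reaching that limit, limit read from the data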;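 also: 0% = median of neutral control wells and 100% = no fluorescence left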
Target sequence (P55212 24-179 limits assumed): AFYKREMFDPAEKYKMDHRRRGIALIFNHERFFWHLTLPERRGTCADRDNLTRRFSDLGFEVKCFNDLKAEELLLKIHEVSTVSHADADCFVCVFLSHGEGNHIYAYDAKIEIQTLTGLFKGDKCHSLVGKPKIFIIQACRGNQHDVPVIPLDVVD
Target sequence (P55212 194-293 limits assumed): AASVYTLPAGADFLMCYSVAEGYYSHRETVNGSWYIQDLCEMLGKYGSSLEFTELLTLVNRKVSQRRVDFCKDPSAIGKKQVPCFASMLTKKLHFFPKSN
Active calls of the source: *; ! = not confirmed by another sample. An excerpt weighted towards active compounds, which were near 1.2% of everything screened.

What do the screens show for `C[C@@H]1CN([C@H](C)CO)S(=O)(=O)c2ccc(C#CC3CC3)cc2O[C@H]1CN(C)C(=O)c1cccc(F)c1`?
RAD54 branch: 3.1; MLL AF4-AF9 inh: 4.4; RAD52 anneal inh: -0.2; Casp6 inh: -7.3

What do the screens show for `Cc1cc2cc(CNC(=O)Cc3ccc([N+](=O)[O-])cc3)ccc2n1C`?
N-glyco inh: 1.2; MLL AF4-AF9 inh: -0.3; RAD52 anneal inh: -29.4; Casp6 inh: 0.5

How did C[C@@H]1CN([C@H](C)CO)C(=O)Cc2cc(NC(=O)Cn3cnnn3)ccc2O[C@@H]1CN(C)Cc1ccc(C(=O)O)cc1 do in these assays?
RAD54 branch: 3.9; MLL AF4-AF9 inh: -3.0; RAD52 anneal inh: 8.1; Casp6 inh: -2.6

Results for N#Cc1ccccc1CN1C(=O)S/C(=C/c2cccn2-c2ccc(C(=O)O)cc2)C1=O ?
N-glyco inh: 2.2

Results for CCC(=O)N1CCC2(CC1)CN(Cc1ccc(Cl)cc1)[C@H](CO)c1[nH]c3cc(OC)ccc3c12 ?
MLL AF4-AF9 inh: -2.7; RAD52 anneal inh: -44.7; Casp6 inh: 2.7

Results for CCOc1cc(N2CCOCC2)c(OCC)cc1NC(=O)CN1C(=O)NC(Cc2ccccc2)C1=O (centres undefined) ?
RAD54 branch: -6.6; N-glyco inh: 1.8

Results for COC(=O)c1c(N)n(CCCN2CCOCC2)c2nc3ccccc3nc12 ?
RAD54 branch: 79.3*; N-glyco inh: 10.6

How did COc1ccc(NC(=O)N2C[C@@H]3N[C@H](C2)C3c2ccc(-c3cncnc3)cc2)cc1 (some centres undefined) do in these assays?
MLL AF4-AF9 inh: -4.9; RAD52 anneal inh: 13.4; Casp6 inh: 1.4

How did CO[C@H]1CN(C)C(=O)c2ccc(NC(C)=O)cc2OC[C@@H](C)N(C(=O)c2ccncc2)C[C@H]1C do in these assays?
RAD54 branch: 1.1; MLL AF4-AF9 inh: -0.9; RAD52 anneal inh: -2.6

Results for COCCN(C(=O)c1cc2c(s1)CCCCC2)c1c(N)n(CC(C)C)c(=O)[nH]c1=O ?
RAD54 branch: -3.7; N-glyco inh: 1.9; MLL AF4-AF9 inh: 0.6; RAD52 anneal inh: -6.6; Casp6 inh: 5.9

How did Cc1cc(C)c2c(c1)NC(C(=O)O)C1CC=CC21 (centres undefined) do in these assays?
RAD54 branch: -15.3; N-glyco inh: -2.3; MLL AF4-AF9 inh: 13.3; RAD52 anneal inh: -212.8; Casp6 inh: 64.1*

Results for C=CCOc1ccc(C(c2c(C(=O)O)[nH]c3ccccc23)c2c(C(=O)O)[nH]c3ccccc23)cc1 ?
RAD54 branch: 7.9; N-glyco inh: 1.4; MLL AF4-AF9 inh: -3.1; RAD52 anneal inh: -10.9; Casp6 inh: 47.7*

How did CCOc1cc(N2CCOCC2)c(OCC)cc1NC(=O)CN1CCC(Cc2ccccc2)CC1 do in these assays?
N-glyco inh: -1.4; MLL AF4-AF9 inh: 28.9*; RAD52 anneal inh: -9.9; Casp6 inh: -1.7

How did O=C(C[C@H]1CC[C@@H]2[C@H](COC[C@@H](O)CN2C(=O)Nc2ccc(Cl)c(Cl)c2)O1)NCc1ccc(Cl)c(Cl)c1 do in these assays?
RAD54 branch: -4.5; MLL AF4-AF9 inh: -2.0; RAD52 anneal inh: 2.6; Casp6 inh: 0.6

How did CC(=O)N1CCCc2cc(S(=O)(=O)CCC(=O)N3CCN(c4cccc(C)c4)C(C)C3)ccc21 (centres undefined) do in these assays?
RAD54 branch: 3.5; N-glyco inh: -0.9; MLL AF4-AF9 inh: -19.4; RAD52 anneal inh: -33.8; Casp6 inh: 22.8

How did C[C@H]1CCCCO[C@H](CN(C)Cc2ccc3c(c2)OCO3)[C@@H](C)CN([C@@H](C)CO)C(=O)c2cc(NC(=O)Nc3ccc4c(c3)OCO4)ccc2O1 do in these assays?
RAD54 branch: 5.3; MLL AF4-AF9 inh: 28.7*; RAD52 anneal inh: 41.3; Casp6 inh: -1.0

Results for C[C@H](CO)N1C[C@H](C)[C@H](CN(C)Cc2ccc3c(c2)OCO3)Oc2c(NS(=O)(=O)c3cn(C)cn3)cccc2C1=O ?
RAD54 branch: -3.3; MLL AF4-AF9 inh: -2.2; RAD52 anneal inh: 5.4; Casp6 inh: -3.0

How did O=C(O)c1cc(O)c2c(c1)[C@@H]([C@H]1c3cc(C(=O)O)cc(O)c3C(=O)c3c(O[C@@H]4O[C@H](CO)[C@@H](O)[C@H](O)[C@H]4O)cccc31)c1cccc(OC3O[C@H](CO)[C@@H](O)[C@H](O)[C@H]3O)c1C2=O (some centres undefined) do in these assays?
RAD54 branch: 8.7; N-glyco inh: -0.7; MLL AF4-AF9 inh: 2.7; RAD52 anneal inh: 1.3; Casp6 inh: 90.8*

How did O=C(N/N=C/c1cn(Cc2ccccc2)c2ccccc12)c1cc(O)cc(O)c1 do in these assays?
RAD54 branch: 2.0; N-glyco inh: -0.5; MLL AF4-AF9 inh: 10.3; RAD52 anneal inh: -24.0; Casp6 inh: 52.8*

What do the screens show for `CCOC(=O)[C@H]1[C@H]2COc3ccc(Br)cc3[C@@H]2N2C(=O)c3cc(OC)c(OC)cc3NC(=O)[C@@]12C`?
RAD54 branch: 2.9; N-glyco inh: 31.4*; MLL AF4-AF9 inh: 7.3; RAD52 anneal inh: -12.2; Casp6 inh: 0.4

What do the screens show for `Cn1c(SCC(=O)c2cc(Cl)c(Cl)s2)nnc1-c1ccco1`?
RAD54 branch: -4.3; N-glyco inh: 7.0; MLL AF4-AF9 inh: -2.4; RAD52 anneal inh: -38.2; Casp6 inh: 51.5*

Results for Cc1ccc(C2(CCNCc3ccc(N(C)C)cc3)CCOC(C(C)C)C2)cc1 (centres undefined) ?
N-glyco inh: -4.3; MLL AF4-AF9 inh: 39.6*; RAD52 anneal inh: -40.6; Casp6 inh: 4.6

What do the screens show for `O=C(c1cccc(F)c1)N1C[C@@H]2[C@H](c3ccccc31)[C@@H](CO)N2C(=O)c1ccc(F)cc1`?
RAD54 branch: 7.1; MLL AF4-AF9 inh: -2.7; RAD52 anneal inh: -9.0; Casp6 inh: 3.6

What do the screens show for `CN(CC(=O)Nc1ccc(OC(F)(F)F)cc1)C(=O)c1ccccc1SCC(=O)N1CCCC1`?
RAD54 branch: 14.7; N-glyco inh: 0.2; MLL AF4-AF9 inh: -3.2; RAD52 anneal inh: -7.6; Casp6 inh: 80.6*

What do the screens show for `COc1cc(NC(C(=O)Nc2cccc(C(C)=O)c2)c2ccccc2)cc(OC)c1OC` (centres undefined)?
N-glyco inh: 27.4*

Results for COc1cc(/C=N/N2CCN(c3ccccc3)CC2)cc(OC)c1OC(C)=O ?
RAD54 branch: -1.4; N-glyco inh: 3.3; MLL AF4-AF9 inh: 26.2*; RAD52 anneal inh: -9.4; Casp6 inh: -2.7

How did C[C@@H]1CN([C@@H](C)CO)S(=O)(=O)c2ccc(-c3ccc(C#N)cc3)cc2O[C@@H]1CN(C)Cc1ccccn1 do in these assays?
RAD54 branch: 2.8; N-glyco inh: -0.5; MLL AF4-AF9 inh: 1.0; RAD52 anneal inh: -34.1; Casp6 inh: 44.7*!

Results for COCC(=O)Nc1ccc2c(c1)C(=O)N(C)[C@@H]1CC[C@H](CC(=O)NCCc3ccccc3)O[C@H]1CO2 ?
RAD54 branch: 3.6; MLL AF4-AF9 inh: -1.1; RAD52 anneal inh: 6.8; Casp6 inh: -0.3

How did COc1ccccc1NS(=O)(=O)c1cccc(C(=O)NC2CCN(Cc3ccccc3)CC2)c1 do in these assays?
RAD54 branch: -2.4; N-glyco inh: -1.7

What do the screens show for `O=C(O)c1ccccc1NS(=O)(=O)c1ccc(NN=Cc2ccc(F)cc2)c([N+](=O)[O-])c1`?
N-glyco inh: 0.7
